Assay [1] is described as follows: Cell Viability - LYMP2-001 (AID 921).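 Also: series mostly up to about 92 µM; 0% = DMSO only and full inhibition = tetraoctylammonium bromide control wells; nearly all actives have a fitted effect of over 70% in size.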 In short, it runs like this:
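Cellular ATP loss read by luciferase luminescence after 24 h compound exposure at 37 C in complete medium. LYMP2-001 lymphoblastoid cells, 2500/well; qHTS concentration-response data fitted with Hill equation for AC50.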

Assay [2] can be described thus: MultiTox-Fluor Cytotoxicity Assay - LYMP1-002 - Dead Cells (AID 960).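 Also: cells exposed to compound for 16 h at 37 °C; 0% = DMSO and 100% = tetraoctylammonium bromide; nearly all actives have a fitted effect of over 60% in size.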 The essentials: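 Acute cytotoxicity in a human lymphoblastoid line is scored as rising dead-cell protease signal after 16 hr exposure at 37 C, measured fluorometrically (485/520).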
A short description of assay [3]: Cell Viability - LYMP2-005 (AID 967).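 Also: series mostly up to about 92 µM; plate controls were DMSO only for no effect and 92 µM tetraoctylammonium bromide control for full effect.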 In short, it runs like this: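 LYMP2-005 human lymphoblastoid cells (2500/well) were treated with compounds for 24 h at 37 C. Intracellular ATP was then measured by CellTiter-Glo luminescence after 30 min at room temperature. AC50 values came from Hill-equation fits of qHTS concentration-response data.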
A short description of assay [4]: Cell Viability - LYMP2-011 (AID 969).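 Also: 0% = DMSO only and full inhibition = 92 µM tetraoctylammonium bromide; nearly all actives have a fitted effect of over 60% in size.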 In short, it runs like this:
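Acute toxicity is scored as a concentration-dependent drop in intracellular ATP of a human lymphoblastoid line after 24 hr treatment. Values are AC50s modeled with the Hill equation.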

Assay [5] is described as follows: Cell Viability - LYMP2-013 (AID 970).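 Also: series mostly up to about 92 µM; 0% = DMSO only and full inhibition = tetraoctylammonium bromide control; nearly all actives have a fitted effect of over 55% in size.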 The essentials:
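Acute toxicity was measured in human lymphoblastoid cells (2500/well) exposed to compound titrations for 24 hr, with ATP luminescence (CellTiter-Glo) as read-out and AC50 fitted by Hill equation.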

The nature of assay [6]: Cell Viability - LYMP2-017 (AID 972). Also: series mostly up to about 92 µM; % is scaled to controls: 0 for no effect and ±100 for the full control effect; nearly all actives have a fitted effect of over 55% in size. In short, it runs like this:
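Steps: plate 2500 lymphoblastoid cells per well; incubate 5 hr at 37 C; add compound across a concentration series and incubate 24 hr at 37 C; add CellTiter-Glo and read luminescence after 30 min at room temperature; fit Hill curves for AC50.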

The nature of assay [7]: Cell Viability - LYMP2-023 (AID 975).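 Also: cellular ATP measured by luciferase luminescence as viability proxy; series mostly up to about 92 µM; plate controls were DMSO only for no effect and 92 µM tetraoctylammonium bromide control for full effect; nearly all actives have a fitted effect of over 55% in size.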 The essentials:
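Concentration-dependent drop in intracellular ATP measures acute cytotoxicity in a human lymphoblastoid line treated for 24 hours in complete culture medium. AC50 values are taken from Hill-equation fits of qHTS data.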

A short description of assay [8]: Cell Viability - LYMP2-002 (AID 977).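 Also: series mostly up to about 92 µM; plate controls were DMSO only for no effect and 92 µM tetraoctylammonium bromide for full effect.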 The essentials:
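Human lymphoblastoid LYMP2-002 cells, 2500 per well, exposed to compounds for 24 h at 37 C in complete medium; viability read as intracellular ATP by CellTiter-Glo luminescence, AC50 from Hill fits.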

The nature of assay [9]: Cell Viability - LYMP2-007 (AID 979).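 Also: cells exposed to compound for 24 h before reading; 0% = DMSO only and the negative end = 92 µM tetraoctylammonium bromide; nearly all actives have a fitted effect of over 60% in size.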 The essentials: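 Acute toxicity is scored as a concentration-dependent fall in intracellular ATP in human lymphoblastoid cells treated 24 hr at 37 C, measured by luciferase luminescence; Hill-equation modelling yields AC50.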
Assay [10] is described as follows: Cell Viability - LYMP2-014 (AID 983).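 Also: series mostly up to about 92 µM; plate controls were DMSO only for no effect and 92 µM tetraoctylammonium bromide for full effect; nearly all actives have a fitted effect of over 50% in size.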 The essentials:
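Decrease in intracellular ATP after 24 hr treatment at 37 C, measured by luciferase luminescence, indicated cytotoxicity. Concentration-response data were fitted with the standard Hill equation to give AC50.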

The nature of assay [11]: Cell Viability - LYMP2-016 (AID 984). Also: % is scaled to controls: 0 for no effect and ±100 for the full control effect; nearly all actives have a fitted effect of over 55% in size. The essentials:
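Cytotoxicity was scored by luminescent ATP content (CellTiter-Glo) after 24 h compound exposure at 37 C of a human lymphoblastoid line at 2500 cells/well. Concentration-response data were fitted to the Hill equation for AC50.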

A short description of assay [12]: Cell Viability - LYMP2-018 (AID 985).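 Also: compound exposure lasted 24 hr at 37 °C; plate controls were DMSO only for no effect and tetraoctylammonium bromide at 92 µM for full effect; nearly all actives have a fitted effect of over 50% in size.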 In short, it runs like this:
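Acute cytotoxicity is scored as a concentration-dependent drop in intracellular ATP after 24 hr exposure of the lymphoblastoid line in complete culture medium, measured by luciferase luminescence. Potency is expressed as AC50 from Hill modelling.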

Assay [13] in a line: Cell Viability - LYMP2-020 (AID 986). The essentials: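 Acute cytotoxicity in a human lymphoblastoid line is scored as a concentration-dependent fall in cellular ATP after 24 hr at 37 C in complete medium. The positive control is tetraoctylammonium bromide, and potency is given as Hill-fit AC50.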
The nature of assay [14]: Cell Viability - LYMP2-022 (AID 987). The essentials:
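Acute toxicity in a human lymphoblastoid line is scored as decreased intracellular ATP after 24 hr compound treatment at 37 C. ATP is measured by CellTiter-Glo luminescence; curves are fitted with the Hill equation to give AC50.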

Assay [15] in a line: Cell Viability - LYMP2-024 (AID 988).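 Also: plate controls were DMSO only for no effect and 92 µM tetraoctylammonium bromide for full effect; nearly all actives have a fitted effect of over 60% in size.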 In short, it runs like this: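 Acute toxicity is measured as concentration-dependent loss of intracellular ATP in a human lymphoblastoid line treated 24 hours at 37 C. Luciferase luminescence quantifies ATP; AC50 values come from standard Hill-equation modelling.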
The target of assay [16] is Retinoic acid receptor RXR-alpha (Homo sapiens) (UniProt P19793). The experiment in a line: qHTS assay for small molecule agonists of retinoid X receptor alpha signaling (AID 588544; calls by dose curve;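 also: 0% = DMSO basal wells and 100% = reference agonist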). On the technique in general: Quantitative high-throughput screening tests each substance at several concentrations.
Assay [17] is described as follows: qHTS assay for small molecule antagonists of retinoid X receptor alpha signaling (AID 588546; active = well fitted inhibition curve with a large enough effect in the signal ratio, with a control signal flat, not every such curve was filed as active; the % refers to the signal ratio;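 also: cells stimulated with 9-cis-retinoic acid as agonist; % is scaled to controls: 0 for no effect and ±100 for the full control effect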). The settings on record: HEK293T RXRa-UAS-bla, beta-lactamase ratio, antagonist mode; measured here: W530 green channel, cytotoxicity proxy. In short, it runs like this: (§1)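 Beta-lactamase reporter inhibition, read as CCF4 fluorescence ratio (ex 405, em 460/530 nm) after 2 h at RT. HEK293T UAS-bla cells, 2500/well, were stimulated with 9-cis-RA at 500 or 100 nM final alongside test compound for 18 h at 37 C.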

In assay [18] the target is Retinoic acid receptor RXR-alpha (Homo sapiens) (UniProt P19793). The assay is described as above. Conditions: HEK293T RXRa-UAS-bla, beta-lactamase ratio, antagonist mode. In short, it runs like this: as §1
Assay [19] is described as follows: qHTS assay for small molecule disruptors of the mitochondrial membrane potential - 1 hr assay (AID 651754; calls by dose curve; also: % is scaled to controls: 0 for no effect and ±100 for the full control effect; nearly all actives have a fitted effect of over 35% in size). The essentials: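 Steps: seed HepG2 cells and let attach overnight; pin-transfer compound or vehicle; incubate 1 hr at 37C; add Mito-MPS dye for 30 min; read two-channel fluorescence for monomer and aggregate forms.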
A short description of assay [20]: qHTS assay for environmental chemicals that activate the Aryl hydrocarbon Receptor (AhR) signaling pathway (AID 651777). Also: % of control where 0% means no effect; nearly all actives have a fitted effect of over 15% in size. Conditions: 1A2-DRE human hepatoma cells, luciferase, 24 h; activation: stronger effect = higher value. In short, it runs like this: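 1A2-DRE human hepatoma reporter line; 1,200 cells/well; cmpd or DMSO 24 h, 37 C/5% CO2; One-Glo 30 min RT; luciferase lum.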

“And” between values parts separate entries of the source, which are not always exact repeats. Equal values may be shown once. Records with an inconclusive call do not appear. The source made the active and inactive calls. Unless noted, calls follow the shape of the dose curve; as a rule, active = well fitted curve in the direction sought with a large enough effect; inconclusive = small, poorly fitted or top-dose-only effect, or another doubt; inactive = no such curve, though single readings can be large; an effect the other way counts as inactive or inconclusive.

Sequence of Retinoic acid receptor RXR-alpha (Homo sapiens) (P19793 whole entry, looked up): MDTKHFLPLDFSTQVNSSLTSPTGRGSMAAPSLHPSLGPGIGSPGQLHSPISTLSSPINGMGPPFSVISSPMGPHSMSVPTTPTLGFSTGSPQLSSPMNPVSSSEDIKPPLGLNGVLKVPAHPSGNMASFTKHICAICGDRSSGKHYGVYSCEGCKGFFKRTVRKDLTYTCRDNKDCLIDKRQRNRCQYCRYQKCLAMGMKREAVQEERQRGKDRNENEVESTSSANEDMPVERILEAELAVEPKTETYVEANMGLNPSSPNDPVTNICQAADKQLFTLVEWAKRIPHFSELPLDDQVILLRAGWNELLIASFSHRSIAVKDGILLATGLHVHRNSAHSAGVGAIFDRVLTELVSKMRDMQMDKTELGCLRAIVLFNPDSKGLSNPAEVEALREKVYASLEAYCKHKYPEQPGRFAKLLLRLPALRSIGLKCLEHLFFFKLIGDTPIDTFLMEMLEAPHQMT

Turning to `O=C(Cl)C(Cl)(Cl)Cl`, the Potency entry in assay [1], in assay [2], in assay [3], in [4], in assay [5] and in assay [6] was “inactive” each time. Also, the Potency entry in assay [7], in [8], in assay [9], in assay [10], in assay [11] and in assay [12] was “inactive” each time. Also, the Potency result in assay [13], in assay [14], in assay [15], in assay [16] and in [19] was “inactive” throughout. Also, the max response is 2.3% in assay [17] and 2.98% (inactive) in [18]. For the same compound, the activation in assay [20] is 0.0046% (inactive).
Take `CC(O)CCl` (stereo not given): the Potency result in assay [1], in assay [2], in [3], in assay [4], in assay [5] and in assay [6] was “inactive” throughout. Further, the Potency result in [7], in [8], in [9], in assay [10], in assay [11] and in assay [12] was “inactive” each time. The Potency result in assay [13], in assay [14], in [15], in assay [16] and in [19] was “inactive” throughout. Besides, the max response in assay [17] is -12.9% and -6.32%; in [18], -5.06% (inactive) and 5.36% (inactive). Moreover, in assay [20], the activation was 0.217% (inactive) and 1.37% (inactive).
`O=[N+]([O-])c1ccc(Cl)c(Cl)c1`: the Potency result in assay [1], in assay [2], in assay [3], in [4], in assay [5] and in [6] was “inactive” in each case. In addition, the Potency result in assay [7], in assay [8], in [9], in assay [10], in [11] and in assay [12] was “inactive” throughout. The Potency result in assay [13], in assay [14], in assay [15], in [16] and in [19] was “inactive” in each case. Further, the max response is -6.04% in [17] and 7.29% (inactive) in assay [18]. The activation in assay [20] is 0.165% (inactive).
Turning to `COc1ccc(N)cc1`, the Potency result in [1], in [2], in assay [3], in assay [4], in assay [5] and in [6] was “inactive” in each case. Moreover, the Potency entry in [7], in assay [8], in [9], in [10], in assay [11] and in assay [12] was “inactive” in each case. Also, the Potency result in assay [13], in assay [14], in assay [15], in assay [16] and in assay [19] was “inactive” each time. Moreover, the max response in assay [17] is 0.204% and 7.89%; in assay [18], -1.34% (inactive) and 19.9% (inactive). Moreover, in [20], the activation was 1.03% (inactive) and 6.89% (inactive).
Take `CCCCCCCC(=O)Cl`: the Potency entry in assay [1], in assay [2], in [3], in assay [4], in assay [5] and in assay [6] was “inactive” in each case. The Potency result in assay [7], in assay [8], in assay [9], in assay [10], in assay [11] and in assay [12] was “inactive” each time. Moreover, the Potency entry in assay [13], in assay [14], in assay [15], in assay [16] and in assay [19] was “inactive” in each case. The max response is -7.27% in assay [17] and 17.7% (inactive) in assay [18]. Also, the activation in assay [20] was -0.601% (inactive).
Take `C1CCC2CCCCC2C1` (stereo not given): the Potency entry in assay [1], in assay [2], in assay [3], in assay [4], in [5] and in [6] was “inactive” throughout. For the same compound, the Potency entry in assay [7], in [8], in assay [9], in assay [10], in assay [11] and in [12] was “inactive” in each case. Moreover, the Potency entry in [13], in assay [14], in assay [15], in [16] and in assay [19] was “inactive” each time. Besides, the max response in assay [17] is -2.39%; in assay [18] it was -5.58% (inactive). For the same compound, in [20], the activation was -0.339% (inactive).

These data come from PubChem BioAssay (NCATS).
